Measured values: PubChem BioAssay (Tox21)
Results filed as inconclusive are left out. The source made the active and inactive calls. Unless noted, the call rests on the fitted dose curve; in most records, active means well fitted curve in the direction sought with a large enough effect in the repeat runs; inconclusive means weak or mixed curves; inactive means no such curve, though single readings can be large; an effect the other way counts as inactive or inconclusive.

How the values were obtained:
[1] = qHTS assay for small molecule agonists of the p53 signaling pathway (AID 651631; calls by dose curve; further: nearly all actives have a fitted effect of over 15% in size)
Outline: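 Testing took place in human colorectal HCT-116 cells with stable p53RE-driven beta-lactamase. After 16 h of compound exposure at 37 °C, a FRET substrate was added and fluorescence recorded 2 h later.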

[2] = qHTS assay for small molecules that induce genotoxicity in human embryonic kidney cells expressing luciferase-tagged ATAD5 (AID 651632); further: nearly all actives have a fitted effect of over 15% in size
Outline: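 Concentration-response screen for ATAD5 upregulation in HEK293T luciferase reporter cells; 16 hr treatment at 37C, then luminescence after 30 min with Amplite at room temperature.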

[3] = qHTS assay for small molecule agonists of the p53 signaling pathway - cell viability (AID 651633; calls by dose curve; further: series mostly up to about 83 µM; nearly all actives have a fitted effect of over 30% in size)
Outline: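 p53RE-bla cells, seeded at 4,000 per well and rested 5 h at 37 C/5% CO2, received compounds in DMSO for 16 h at 37 C. CellTiter-Glo was then added, and luminescence was read after 30 min at room temperature to gauge cytotoxicity.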

[4] = qHTS assay for small molecules that induce genotoxicity in human embryonic kidney cells expressing luciferase-tagged ATAD5 - cell viability (AID 651634; calls by dose curve; further: nearly all actives have a fitted effect of over 25% in size)
Outline: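 15.5 hr compound or vehicle exposure of HEK293T cells expressing luciferase-tagged ATAD5 at 37C; live-cell protease activity is read by fluorescence after 30 min of CellTiter-Fluor.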

[5] = qHTS assay for small molecule disruptors of the mitochondrial membrane potential - cell viability (AID 720634; calls by dose curve;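 further: human HepG2 liver cancer cells; series mostly up to about 83 µM; nearly all actives have a fitted effect of over 20% in size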)
Outline: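 In this qHTS format, HepG2 cells plated overnight were pinned with compound, incubated 1 hr, and assayed for ATP luminescence with CellTiter-Glo after m-MPI dye addition.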

[6] = qHTS assay for small molecule disruptors of the mitochondrial membrane potential (AID 720635)
Outline: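 HepG2 cells (2,000/well) attached overnight at 37C, then took compound for 1 hr at 37C, 5% CO2. Mito-MPS dye was added for 30 min; fluorescence was read at 490/535 nm (monomers) and 540/590 nm (aggregates).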

[7] = qHTS assay to test for compound auto fluorescence at 535 nm (green) in HepG2 cells (AID 720675)
[8] = qHTS assay to test for compound auto fluorescence at 460 nm (blue) in HEK293 cells (AID 720678)
Outline: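 Measured: blue fluorescence (Ex 405/Em 460 nm) of compound-treated HEK293 cells, incubated overnight at 37C with 5% CO2 and scaled to triamterene equivalents.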

[9] = qHTS assay to test for compound auto fluorescence at 590 nm (red) in HEK293 cells (AID 720679)
Outline: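 Using HEK293 cells at 2,000 per well, the screen added 23 nL of each compound after cell attachment and incubated overnight (37C, 5% CO2). The plate reader then captured red-label fluorescence, Ex/Em 540/590nm.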

[10] = qHTS assay to test for compound auto fluorescence at 535 nm (green) in HEK293 cells (AID 720680)
[11] = qHTS assay to test for compound auto fluorescence at 460 nm (blue) in HEK293 cell free culture (AID 720681)
Outline: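 Test compounds were pinned into cell-free culture medium (DMEM with 10% FBS) and fluorescence was read directly at Ex/Em 405/460 nm. Signals were expressed as fluorescence equivalents of triamterene, with DMSO vehicle as control.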

[12] = qHTS assay to test for compound auto fluorescence at 535 nm (green) in HEK293 cell free culture (AID 720682)
Outline: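 DMEM + 10% FBS, cell-free; cpd or DMSO pinned in; Ex485/Em535 read; output as fluorescein-equivalent signal.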

[13] = qHTS assay to test for compound auto fluorescence at 590 nm (red) in HEK293 cell free culture (AID 720683)
Outline: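 Tox21 10K library compounds were pinned into cell-free DMEM with 10% FBS and fluorescence was read at excitation 540 nm. Activity is expressed as Rose Bengal sodium equivalency.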

[14] = qHTS assay to test for compound auto fluorescence at 590 nm (red) in HepG2 cell free culture (AID 720684)
Outline: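 Ex 540 / Em 590 nm read of compound in cell-free MEM (10% FBS). Rose Bengal sodium reference.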

[15] = qHTS assay to test for compound auto fluorescence at 460 nm (blue) in HepG2 cell free culture (AID 720685)
Outline: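 Cell-free plates of MEM plus 10% FBS received 23 nL compound or DMSO vehicle; blue-channel (405/460 nm) intensity scored against triamterene as reference fluorophore.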

[16] = qHTS assay to test for compound auto fluorescence at 535 nm (green) in HepG2 cell free culture (AID 720686)
[17] = qHTS assay to test for compound auto fluorescence at 460 nm (blue) in HepG2 cells (AID 720687)
Outline: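 Cells (2,000/well in MEM with 10% FBS) attached overnight at 37 C, then were exposed to compound or DMSO for 1 hr at 37 C, 5% CO2. Fluorescence read at Ex/Em 405/460 nm, expressed as triamterene-equivalent signal.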

[18] = qHTS assay to test for compound auto fluorescence at 590 nm (red) in HepG2 cells (AID 720674)
Outline: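 Compound auto-fluorescence is scored relative to Rose Bengal sodium, measured at 540/590 nm in live HepG2 cultures after 1 hr compound contact (37 C, 5% CO2).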

[19] = target: Glucocorticoid receptor (Homo sapiens) (UniProt P04150); test: qHTS assay to identify small molecule agonists of the glucocorticoid receptor (GR) signaling pathway (AID 720691; active means well fitted activation curve with a large enough effect in the signal ratio in the repeat runs, not every such curve was filed as active; the % refers to the signal ratio)
Glucocorticoid receptor (Homo sapiens), sequence (P04150 whole entry, looked up): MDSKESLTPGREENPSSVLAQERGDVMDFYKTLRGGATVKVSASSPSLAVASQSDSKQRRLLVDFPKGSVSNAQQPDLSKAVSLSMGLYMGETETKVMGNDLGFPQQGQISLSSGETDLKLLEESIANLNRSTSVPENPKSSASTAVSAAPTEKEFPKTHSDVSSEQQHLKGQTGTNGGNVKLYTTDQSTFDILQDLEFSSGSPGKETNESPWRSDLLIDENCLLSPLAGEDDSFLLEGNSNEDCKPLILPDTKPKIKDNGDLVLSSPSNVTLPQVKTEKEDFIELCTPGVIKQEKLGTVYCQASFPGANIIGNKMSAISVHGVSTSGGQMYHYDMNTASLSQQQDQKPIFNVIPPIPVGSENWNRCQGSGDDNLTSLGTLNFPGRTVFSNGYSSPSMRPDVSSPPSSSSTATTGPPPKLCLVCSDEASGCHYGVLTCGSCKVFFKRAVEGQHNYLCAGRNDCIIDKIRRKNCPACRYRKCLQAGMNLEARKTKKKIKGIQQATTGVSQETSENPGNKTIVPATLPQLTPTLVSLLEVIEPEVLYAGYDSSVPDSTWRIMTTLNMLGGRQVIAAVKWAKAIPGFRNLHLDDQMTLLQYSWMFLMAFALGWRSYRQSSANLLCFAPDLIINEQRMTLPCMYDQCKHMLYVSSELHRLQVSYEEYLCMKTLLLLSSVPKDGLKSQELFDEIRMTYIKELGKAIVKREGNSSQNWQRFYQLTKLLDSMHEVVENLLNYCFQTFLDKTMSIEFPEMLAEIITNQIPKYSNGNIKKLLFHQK
Outline: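 Measures GR pathway activation through a GRE-beta-lactamase reporter stably integrated in HeLa cells, with 18 h compound treatment at 37 C and fluorescence detection using a FRET substrate.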

[20] = target: Glucocorticoid receptor (Homo sapiens) (UniProt P04150); test: qHTS assay to identify small molecule antagonists of the glucocorticoid receptor (GR) signaling pathway (AID 720692; active means well fitted inhibition curve with a large enough effect in the signal ratio in the repeat runs, not every such curve was filed as active; the % refers to the signal ratio)
Outline: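 Tox21 10K library screened in concentration-response for blockade of dexamethasone (5 nM final)-induced GRE-bla reporter activity in HeLa cells; 18 h treatment, fluorescence read.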
On the % scale 0 is the no-effect control and ±100 the full control effect.

O=P(O)(O)C(O)(Cc1cccnc1)P(=O)(O)O
inactive: Potency [1] | Potency [2] | outcome [3] | outcome [4] | outcome [5] | Potency [6] | outcome [7] | outcome [8] | outcome [9] | outcome [10] | outcome [11] | outcome [12] | outcome [13] | outcome [14] | outcome [15] | outcome [16] | outcome [17]

CCOC(=O)CC
inactive: Potency [1] | Potency [2] | outcome [3] | outcome [4] | outcome [5] | Potency [6] | outcome [18] | outcome [7] | outcome [8] | outcome [9] | outcome [10] | outcome [12] | outcome [13] | outcome [14] | outcome [15] | outcome [17]

CCCC(=O)C(CC)Sc1ccoc1C (configuration not stated)
inactive: Potency [1] | Potency [2] | outcome [3] | outcome [4] | outcome [5] | Potency [6] | outcome [18] | outcome [7] | outcome [8] | outcome [9] | outcome [11] | outcome [12] | outcome [13] | outcome [14] | outcome [15] | outcome [17]

CCCCc1ccc(Cl)cc1
inactive: Potency [1] | Potency [2] | outcome [3] | outcome [4] | outcome [5] | Potency [6] | outcome [18] | outcome [7] | outcome [8] | outcome [9] | outcome [10] | outcome [12] | outcome [13] | outcome [14] | outcome [15] | outcome [16] | outcome [17]

CC(C)(C)OC(=O)c1ccccc1C(=O)O
inactive: Potency [1] | Potency [2] | outcome [3] | outcome [4] | outcome [5] | Potency [6] | outcome [18] | outcome [7] | outcome [8] | outcome [9] | outcome [11] | outcome [12] | outcome [13] | outcome [14] | outcome [15] | outcome [16] | outcome [17]

C[C@@H]1NC(=O)[C@@H](N)CNC(=O)[C@H](C2CCNC(N)=N2)NC(=O)/C(=C/NC(N)=O)NC(=O)[C@H](CNC(=O)C[C@@H](N)CCCN)NC1=O (some centres not stated)
inactive: Potency [1] | Potency [2] | outcome [3] | outcome [4] | outcome [5] | Potency [6] | outcome [18] | outcome [7] | outcome [8] | outcome [9] | outcome [10] | outcome [11] | outcome [12] | outcome [13] | outcome [14] | outcome [15] | outcome [16] | outcome [17] | Potency [19] | outcome [20]

Cc1ccc(O)c([N+](=O)[O-])c1
inactive: Potency [1] | Potency [2] | outcome [3] | outcome [4] | outcome [5] | Potency [6] | outcome [18] | outcome [7] | outcome [8] | outcome [9] | outcome [10] | outcome [11] | outcome [12] | outcome [13] | outcome [14] | outcome [15] | outcome [16] | outcome [17]

Cc1cc(C)c(C)c(C)c1
inactive: Potency [1] | Potency [2] | outcome [3] | outcome [4] | outcome [5] | outcome [18] | outcome [7] | outcome [8] | outcome [9] | outcome [10] | outcome [11] | outcome [12] | outcome [13] | outcome [14] | outcome [15] | outcome [16] | outcome [17]

O=Cc1ccc(C(=O)O)cc1
inactive: Potency [1] | Potency [2] | outcome [3] | outcome [4] | outcome [5] | outcome [18] | outcome [7] | outcome [8] | outcome [9] | outcome [10] | outcome [11] | outcome [12] | outcome [13] | outcome [14] | outcome [15] | outcome [16] | outcome [17] | Potency [19] | outcome [20]

CCCCC(CC)CCC(CC(C)C)OS(=O)(=O)O (configuration not stated)
inactive: Potency [1] | Potency [2] | outcome [3] | outcome [4] | outcome [5] | outcome [18] | outcome [7] | outcome [8] | outcome [9] | outcome [10] | outcome [11] | outcome [12] | outcome [13] | outcome [14] | outcome [15] | outcome [16] | outcome [17]

CC(C)(Sc1cc(C(C)(C)C)c(O)c(C(C)(C)C)c1)Sc1cc(C(C)(C)C)c(O)c(C(C)(C)C)c1
inactive: Potency [1] | Potency [2] | outcome [3] | outcome [4] | outcome [5] | Potency [6] | fluorescence, % of fluorescein control [7] -0.143% [at 18.6 µM] | fluorescence, % of triamterene [8] -0.428% [at 18.6 µM] | fluorescence, % of fluorescent control [9] -1.27% [at 18.6 µM] | fluorescence, % of fluorescent control [11] -0.101% [at 18.6 µM] | activity change [12] 0.0049% [at 18.6 µM] | fluorescence, % of fluorescent control [13] -0.146% [at 18.6 µM] | fluorescence, % of Rose Bengal [14] -0.645% [at 18.6 µM] | fluorescence, % of fluorescent control [15] -0.0941% [at 18.6 µM] | fluorescence, % of fluorescein control [16] -0.106% [at 18.6 µM] | fluorescence, % of fluorescent control [17] 0.0012% [at 18.6 µM]

OCCC(F)(F)C(F)(F)C(F)(F)C(F)(F)C(F)(F)C(F)(F)F
inactive: Potency [1] | Potency [2] | outcome [3] | outcome [4] | outcome [5] | outcome [18] | outcome [7] | outcome [8] | outcome [9] | outcome [10] | outcome [11] | outcome [12] | outcome [13] | outcome [14] | outcome [15] | outcome [16] | outcome [17] | Potency [19] | outcome [20]

Cc1cc(N)no1
inactive: Potency [1] | Potency [2] | outcome [3] | outcome [4] | outcome [5] | outcome [18] | outcome [7] | outcome [8] | outcome [9] | outcome [10] | outcome [11] | outcome [12] | outcome [13] | outcome [14] | outcome [15] | outcome [16] | outcome [17] | Potency [19] | outcome [20]

CCCCCCCCCCCBr
inactive: Potency [1] | Potency [2] | outcome [3] | outcome [4] | outcome [5] | outcome [18] | outcome [7] | outcome [8] | outcome [9] | outcome [10] | outcome [11] | outcome [12] | outcome [13] | outcome [14] | outcome [15] | outcome [16] | outcome [17] | Potency [19] | outcome [20]
